Test results reported in PubChem BioAssay (NCI).
About 79,000 compounds went through this panel and 15% of them were active in at least one assay; those are over-represented in the sample as a whole. Values without a mark were called inactive. Calls of active or inactive are those of the source. Cut-off read from the data, not from the text of the source: active = growth inhibition above about 70%; inactive = the rest.

assay: NCI Yeast Anticancer Drug Screen. Data for the mlh1 rad18 strain (AID 175); conditions: S. cerevisiae mlh1 rad18 strain growth inhibition; at 5.0 µM (retest, dose inferred, filed as 0.5); stronger effect = higher value
Procedure, shortened: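 Growth inhibition of the yeast strain was measured after compound exposure and expressed relative to vehicle-treated controls. The strain carries defined defects in DNA damage repair.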

Row | SMILES | growth inhibition
1 | O=C(O)CCCCCCCCCCOc1ccc(Cl)cc1Cl | 0%
2 | C=C(CN1CCCC1)C(=O)c1ccc(OC)cc1 | 4%
3 | CNC(=O)OCc1c(COC(=O)NC)c(-c2ccc(OC)cc2)n2c1CCC2 | 23%
4 | CCCCC(=S)N1CCN(c2ccccc2)CC1 | -2%
5 | CCN(CC)C(=S)N/N=C/c1cc(OC)ccc1O | -30%
6 | COc1ccc2c(c1)CN1C(CCC3c4ccccc4NC31)C2 (stereo not given) | -12%
7 | CCCCC(=O)N/N=C(\C)[C@]1(O)Cc2c(O)c3c(c(O)c2[C@@H](OC2CC(N)C(O)C(C)O2)C1)C(=O)c1c(OC)cccc1C3=O (stereo not given in full) | 17%
8 | C=C1C(=O)C23OC2C1CCC(=O)C1(C)CC[C@H](OC(C)=O)C(C)(C)[C@H]1CC3O (stereo not given in full) | 92% (active)
9 | Cc1nc(N)sc1N=Nc1ccc(Cl)cc1Cl | 16%
10 | O=C(O)c1cc2c3ccccc3sc2c2ccccc12 | -3%
11 | COc1ccc2c(c1)C(Br)CCC(Br)C2=O (stereo not given) | -20%
12 | Cc1cc(OCCl)ccc1[N+](=O)[O-] | 1%
13 | COC(=O)c1nnc(C(=O)OC)c2c1[nH]c1ccccc12 | -3%
14 | O=S(Nc1ccccc1Br)c1ccccc1 (stereo not given) | -4%
15 | Cc1c2c(c(C)c3c1OC(C)(C)CC3)OC(C)(C)CC2 | -13%
16 | O=c1cc(CSc2ccc(Cl)cc2)occ1O | 2%
17 | Cc1ccc2c(c1)[n+]([O-])c(N)n[n+]2[O-] | 20%
18 | CC(=O)c1c2c(cc3c1CC1(C3)Cc3cc4c(c(C(=O)O)c3C1)CCC4)CCC2 (stereo not given) | 73% (active)
19 | CCCCCCCCCCC(NC(C)=O)(C(=O)OCC)C(=O)OCC | 11%
20 | Cc1nc2c(cnn2C)cc1CCc1ccccc1 | 8%

Row | SMILES | growth inhibition
21 | CCc1cccc(C)c1NC(=O)C(=O)CC(=O)c1ccccc1Cl | -8%
22 | COc1nc(N)c(N=O)c(OCc2ccccc2)n1 | 99% (active)
23 | O=C1O/C(=C2\OC(=O)c3ccccc32)c2ccccc21 | 16%
24 | Cc1ccc(O)c(C(C)(C)c2ccccc2)c1 | -10%
25 | CCOC(=O)NN(C(=O)OCC)c1ccc(N=Nc2ccc(OC)cc2)n1C | -32%
26 | S=C(NCc1ccccc1)[S][Sb]([S]C(=S)NCc1ccccc1)[c]1ccccc1 | 6%
27 | O=CCCCc1cc2c(cc1Br)CCC2 | 21%
28 | CCC(C)CNCCCCCNc1cc(OC)cc2cccnc12 (stereo not given) | 29%
29 | CNC(=O)NC(c1cc(OC)c(OC)c(OC)c1)c1cc2c(cc1O)OCO2 (stereo not given) | -19%
30 | CCCCCCCSCc1nc2ccccc2c(C)[n+]1[O-] | 3%
31 | Cc1[nH]c(=O)[nH]c(=O)c1CN(C)Cc1cc(Cl)cc(Cl)c1O | -3%
32 | O=C(N/C(=C\c1cccc([N+](=O)[O-])c1)c1nc2ccccc2s1)c1ccccc1 | 29%
33 | CC1NS(=O)(=O)N(C)C1=O (stereo not given) | 2%
34 | Cc1csc2[n+]1C(=O)/C(=C\c1ccc([N+](=O)[O-])cc1)S2 | 24%
35 | CC(C)c1ccc2c(c1)CCC1C(C)(C(=O)O)CCCC21C (stereo not given) | 16%
36 | COc1ncnc2nc(SC)[nH]c12 | 0%
37 | CCN(CC)C(=O)CCCCC(=O)OC(C)C | -1%
38 | CC(=O)O/N=C1/CCC2C3CC=C4CC(OC(C)=O)CCC4(C)C3CCC12C (stereo not given) | 34%
39 | Clc1ccc(CNc2ccc(Br)cc2)cc1 | -1%
40 | Cc1cnc(C#N)c(C#N)n1 | -3%
